Experimental findings from PubChem BioAssay AID743103 (Vanderbilt Specialized Chemistry Center, 2013) are described below.

Active and inactive are the calls of the source. No rule for the calls is given here.

The assay addresses Muscarinic acetylcholine receptor M3 (Homo sapiens) (UniProt P20309). In words: human M3 receptor modulation in M5 NAM selectivity check, counter-screen for M5 NAM project, cell-based, CHO-K1 hM3, Fluo-4 calcium flux, ACh EC20 (AID 743103). As to conditions: series mostly up to 30 µM.
For `O=C(c1ccc(F)cc1)N1CCN2C(=O)c3ccccc3C12c1ccccc1` (stereo not given), the outcome was inactive.

`O=C(c1ccc(F)c(F)c1)N1CCN2C(=O)c3ccccc3C12c1ccc(Cl)cc1` (stereo not given): the outcome was inactive.

For `O=C(c1ccc(F)c(F)c1)N1CCN2C(=O)c3ccccc3[C@@]12c1ccc(Cl)cc1`, the outcome was inactive.

Regarding `O=C(c1ccc(F)c(F)c1)N1CCN2C(=O)c3ccccc3C12c1ccccc1` (stereo not given), the result was inactive.

On to `O=C(c1cc(F)cc(F)c1)N1CCN2C(=O)c3ccccc3C12c1ccc(Cl)cc1` (stereo not given), for which the outcome was inactive.
